The list is not random: actives were taken first. Their share in the collection is about 3.6%.
mHTT-CaM PPI inh: mHTT-calmodulin interaction abrogation. P42858. AlphaScreen His-mHTT/GST-CaM binding, luminescence. inhibition, % at 15 µM. 3.6% of 190,000 active. AID 1671202
Pf apPOL inh: Pf-apPOL DNA polymerase inhibition; inhibition, % at 10 µM; AID 1794808; 0.25% of 210,000 active; Recombinant Pf-apPOL, molecular beacon fluorescence, 1.5 h
Hits are given with their value; – = inactive; · = no result given. Cut-off read from the data, not from the text of the source: active = inhibition above about 50%; inactive = the rest.

SMILES	mHTT-CaM PPI inh	Pf apPOL inh
COc1ccc(C(=O)NCCc2nc3ccccc3n2Cc2ccccc2F)cc1OC	–	–
CCOC(=O)C1CCN(c2nc(-c3ccc(C)cc3)nnc2C)CC1	–	–
CCN(CC)C(=NS(=O)(=O)c1ccc(C)cc1C)c1ccccc1	–	–
Cc1nn(-c2ccccc2)c(N2CCOCC2)c1[N+](=O)[O-]	·	–
CN(C)c1ccc(C(=O)N2CCCC2c2nc(-c3ccc(F)cc3F)no2)cc1 (stereo not given)	–	–
CCC(CC)NC(=O)c1csc2c1CCCC2	–	–
Cc1ccc2nc(NC(=O)CSc3ccc(-n4cccn4)nn3)sc2c1	–	–
Cc1cc(O)c2c(c1)OC(=Cc1ccncc1)C2=O	–	–
CC1=NN(C(=O)COc2ccc(Cl)c(C)c2)C(O)(C(F)(F)F)C1 (stereo not given)	–	–
Cc1cc(NS(=O)(=O)c2ccc(Nc3nc(-c4c(C)nc5ncccn45)cs3)cc2)no1	–	–
COc1ccc(C2=NN3C(C2)c2cc(OC)ccc2OC3c2cc(OC)c(OC)c(OC)c2)cc1 (stereo not given)	59	–
COc1ccc(C2Nc3c(Cl)cccc3C3C=CCC32)cc1[N+](=O)[O-] (stereo not given)	52	–
COc1ccc2c(c1)c(=O)c1ccccc1n2CC(=O)Nc1ccc2c(c1)OCCO2	–	–
CCOCC(=O)N1CCC(OCc2nc(-c3cccnc3)no2)CC1	–	–
CCN(CC)C(=O)c1ccc(C(O)C(Cl)(Cl)Cl)o1 (stereo not given)	–	–
CN(C)CC1C(=O)N(c2ccccc2)N(c2ccccc2)C1=O	72	–
O=C(c1ccc(Cl)cc1)N1N=C(c2ccc(Cl)cc2)CC1(O)C(F)(F)F (stereo not given)	–	–
COc1cccc(CC(=O)N2CCC(c3noc(-c4cccc(OC)c4)n3)CC2)c1	–	–
CCN1CCc2c(sc(NC(=O)c3ccnn3C)c2C(N)=O)C1	–	–
Fc1cccc(CN2CCc3nc(Nc4ccc5c(c4)OCO5)ncc3C2)c1	–	–
Cc1ccc(S(=O)(=O)N2CCCC2c2nc(-c3ccc(Cl)cc3)no2)cc1C (stereo not given)	–	–
O=C(CN1C(=O)/C(=C/c2ccc(C(F)(F)F)cc2)Sc2ccccc21)NCCN1CCCC1	84.0	–
Cc1ccc(C)c(C2=NN(C(=O)CN3CCOCC3)C(c3ccccc3C)C2)c1 (stereo not given)	85	–
Cn1nc(C(=O)NCc2ccc(F)cc2)c2c1CCN(C(=O)C1CC1)C2	–	–
NS(=O)(=O)c1ccc(-n2cccc2/C=N/n2cnnc2)cc1	–	·
SMILES	mHTT-CaM PPI inh	Pf apPOL inh
O=C(Nc1ccccc1[N+](=O)[O-])c1ccc(Cl)c(S(=O)(=O)NCc2ccco2)c1	–	54
O=C(Nc1nc(-c2ccccn2)cs1)c1cc(-c2ccco2)on1	100	–
O=C1NN(c2cccc(C(F)(F)F)c2)C(=O)/C1=C/c1ccc([N+](=O)[O-])o1	98.0	–
COc1ccc(NC(=O)N2CCC3(CC2)Nc2ccccc2-n2cccc23)c(OC)c1	64	–
CCC(C)CN1C(=O)CNC12CCN(C(=O)C1CCC1)CC2 (stereo not given)	–	–
Fc1ccc(Cc2nc3ccccc3[nH]2)cc1	–	–
CCc1cc2c(cc3n2CC(C)(C(=O)NC2CCCCC2)N(Cc2ccco2)C3=O)s1 (stereo not given)	–	–
O=C1OC(c2ccccc2)=C/C1=C1/c2ccccc2-c2ncccc21	67	–
Nc1ncc(C2=C(Cl)C(O)C(Cl)=C(Cl)C2O)s1 (stereo not given)	100	–
Cn1c(=O)c([N+](=O)[O-])c(NCc2ccccc2)c2ccccc21	–	–
COc1c(Cl)cc(Cl)cc1C1C(C#N)=C(N)Oc2n[nH]c(-c3cccs3)c21 (stereo not given)	74	–
Cc1ccc(S(=O)(=O)N(CC(=O)Nc2ccc(C(N)=O)cc2)Cc2ccc(F)cc2)cc1	–	–
O=C(Nc1ccccc1)C1CC(=O)N(CCc2c[nH]c3ccc(Cl)cc23)C1 (stereo not given)	–	–
CCCC(=O)Nc1nnc(C2CC(=O)N(c3ccc(Cl)cc3)C2)o1 (stereo not given)	–	–
CNC(=O)CN1C(=O)/C(=C/c2ccc(C(F)(F)F)cc2)Sc2ccccc21	–	–
Cc1cc(/C=C2/C(=O)NC(=O)N(C)C2=O)c(C)n1-c1ccc(F)c(Cl)c1	–	–
O=C(COc1ccc(F)cc1F)Nc1cccc(-c2ccc(N3CCOCC3)nn2)c1	–	–
COc1ccc(-c2nc3cccnc3n2C2CCN(C(=O)NCc3cccc(F)c3)C2)cc1 (stereo not given)	–	–
Cc1ccc(C2=NC(=O)/C(=C/c3sccc3C)S2)cc1	53	–
COc1ccc(OCC(=O)N2CCC3(CC2)Nc2cc(C)ccc2-n2cccc23)cc1	54	–
CC1=CC(=O)C=C(C)C1=NOC(=O)/C=C/c1ccccc1	100	–
COc1cc(OC)c(NC(=O)N2CCCC2c2cc(C(C)C)no2)cc1Cl (stereo not given)	–	–
CCOc1ccccc1C(=O)N1CCC2(CC1)Nc1ccccc1-n1cccc12	–	–
Nc1nc(SCCO)[nH]c(=O)c1NC(=O)c1ccc(C(F)(F)F)cc1	–	–
COc1cc(/C=C2/C(=O)N(c3ccc(Cl)c(Cl)c3)N=C2C)ccc1OCC(=O)O	51.0	–
SMILES	mHTT-CaM PPI inh	Pf apPOL inh
CCN1c2cc(C)ccc2-n2cccc2C12CCN(C(=O)Nc1ccccc1)CC2	52	–
CCC(C)C(=O)N1CCc2nc3cc(-c4ccccc4)[nH]n3c(=O)c2C1 (stereo not given)	–	–
Fc1ccc(CN2CCc3nc(Nc4ccc5c(c4)OCCO5)ncc3C2)c(F)c1	58	–
CCN(CC)CCNC(=O)CN1C(=O)/C(=C/c2ccc(Cl)cc2)Sc2ccccc21	59	–
O=C1C(=Cc2ccccc2)Oc2c1ccc1c2CN(Cc2cccnc2)CO1	–	–
CC(=O)NCCc1ccc(S(=O)(=O)N2CCc3ccccc32)cc1	–	–
O=C(Nc1cccnc1)C1CCCN(c2nnc3ccc(C(F)(F)F)cn23)C1 (stereo not given)	–	–
Brc1ccc2c(c1)C1CC(c3ccco3)=NN1C(c1cccs1)O2 (stereo not given)	89	–
CC(C)(C)N=C1Nc2ccccc2NC12CCCN(C(=O)Cc1ccccc1F)C2 (stereo not given)	65	–
O=C(Nc1nc(-c2ccc(Cl)cc2)cs1)c1cncc(Br)c1	53	–
O=C(c1ccc(-c2cccnc2)nc1)N1CCN(c2ccccc2)CC1	–	–
Cc1ccccc1C1C(C#N)=C(N)OC2=C1C(=O)CC(C)(C)C2 (stereo not given)	–	–
O=[N+]([O-])c1ccsc1N1CCS(=NS(=O)(=O)c2ccc(Cl)cc2Cl)CC1	·	–
Cc1cc(C(=O)Nc2ccc(F)cc2F)ccc1[N+](=O)[O-]	–	–
CC1C(=O)C(Cc2cn(CCC3OCCO3)nn2)CCS(=O)(=O)N1Cc1ccc(-c2ccc(Cl)nc2)cc1 (stereo not given)	–	–
COc1ccccc1CN1CCc2nc(Nc3ccc(F)cc3F)ncc2C1	–	–
COc1ccc(-c2oc(N=CN3CCCCCC3)c(C#N)c2-c2ccc(OC)cc2)cc1	–	–
CCOC1=NN(c2ccc([N+](=O)[O-])cc2)C(=O)/C1=C/c1ccccc1OCC	–	–
CN(C)Cc1c(O)ccc2c1OC(=Cc1cccc(Cl)c1)C2=O	–	–
C=CCn1c(=S)sc2c(Sc3nnc(-c4ccc(Cl)cc4)o3)ncnc21	·	–

Bioassay records (PubChem BioAssay)
